Measurements as given in PMC5540273 (PLoS ONE, 2017).

Columns and labels:
Conditions in all cases: concentration: 1 μM, replicates: in singlicate; n = 1
[1] = test system: ZAK
[2] = test system: ZAP70
[3] = test system: T1, p38-alpha
T1 construct: gene MAPK14

[4] = test system: T2, p38-beta
T2 construct: gene MAPK11

[5] = test system: p38-delta
[6] = test system: T3, p38-gamma
T3 construct: gene MAPK12
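Further: KINOMEscan kinase panel screen.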

| Compound | %Inh [1] [%] | %Inh [2] [%] | %Inh [3] [%] | %Inh [4] [%] | %Inh [5] [%] | %Inh [6] [%] |
| --- | --- | --- | --- | --- | --- | --- |
| COc1ccc(C2=C(Nc3cccc(O)c3)C(=O)NC2=O)cc1 [SB-390766] | 7 | 0 | 23 | 0 | 94.4 | 0 |
| CCn1c(-c2nonc2N)nc2c(-c3ccccc3)ncc(OCCCN)c21.O=C(O)C(F)(F)F.O=C(O)C(F)(F)F [GSK260205] | 0 | 0 | 99.5 | 65 | 26 | 2 |
| COC(=O)Nc1nc2ccc(Oc3ccc(NC(=O)Nc4cc(C(F)(F)F)ccc4F)cc3)cc2[nH]1.Cl [GW654607] | 98 | 0 | 88 | 70 | 65 | 9 |
| Nc1ncc(-c2ccc3nccc(-c4ccncc4)c3c2)cc1S(=O)(=O)N1CCCCC1 [GSK1693850] | 22 | 0 | 0 | 0 | 36 | 22 |
| Cc1ccc(NC(=O)c2ccc(Cl)c(Cl)c2)cc1-c1ccc(C(=O)Nc2ccncc2)cc1 [GSK1398460] | 49 | 0 | 0 | 12 | 24 | 0 |
| O=C(Nc1n[nH]c2cc(-c3cccs3)ccc12)C1CC1 [SB-731284] | 22 | 12 | 0 | 0 | 0 | 22 |
| Cc1ccc(C)c(NC(=O)Nc2ccc(C)c(-c3ccc(C(=O)Nc4ccncc4)cc3)c2)c1 [GSK1398473] | 70 | 0 | 0 | 0 | 38 | 0 |
| CN1CCN(Cc2ccc(NC(=O)Nc3ccc(N(C)c4ccnc(Nc5ccc(CS(C)(=O)=O)cc5)n4)cc3)cc2)CC1.Cl [GW827654] | 21 | 52 | 0 | 0 | 0 | 48 |
| COc1ccc(NC(=O)c2ccoc2)cc1-c1ccc(C(=O)NCC2CC2)cc1 [GW810437] | 2 | 36 | 10 | 1 | 0 | 0 |
| COc1cc(Nc2nccc(N3CCC(NC(=O)Nc4ccc5c(c4)OCO5)C3)n2)cc(OC)c1OC (stereo not drawn) [GSK1379766] | 34 | 0 | 0 | 0 | 24 | 0 |
| O=C(O)C(F)(F)F.O=c1[nH]ccc2nc(N[C@@H]3CCNC3)nc(Nc3cc(Cl)cc(Cl)c3)c12 [GSK2188764] | 0 | 1 | 0 | 0 | 18 | 23 |
| COc1cccc2c(-c3ccncc3)c(-c3ccc(F)cc3)nn12 [GW468513] | 16 | 9 | 99.9 | 82 | 34 | 0 |
| COc1cccc(C2=C(Nc3cccc(O)c3)C(=O)NC2=O)c1 [SB-390771] | 38 | 5 | 0 | 0 | 45 | 18 |
| COc1cc(Nc2nccc(N3CCC(NS(=O)(=O)c4ccc(NC(C)=O)cc4)CC3)n2)cc(OC)c1OC [GSK1379825] | 64 | 5 | 0 | 52 | 11 | 0 |
| Cc1cccc(Nc2nc(N[C@H]3CCCC[C@H]3N)ncc2C(N)=O)c1.Cl [GSK986310] | 0 | 92.9 | 0 | 0 | 45 | 0 |
| Cl.Cl.NC(CNC(=O)c1cc(Br)c(-c2ccnc3[nH]ccc23)s1)c1ccccc1 (stereo not drawn) [GSK1322949] | 11 | 0 | 23 | 0 | 14 | 50 |
| Cn1cc(-c2ccc3c(c2)CCN3C(=O)Cc2cc(F)cc(F)c2F)c2c(N)ncnc21 [GSK2634140] | 0 | 0 | 0 | 0 | 14 | 2 |
| O=C1NC(=O)C(c2ccccc2Cl)=C1Nc1cccc(Cl)c1 [SB-342409] | 21 | 0 | 0 | 0 | 28 | 0 |
| Cc1ccccc1CC(=O)N1CCc2cc(-c3cn(C)c4ncnc(N)c34)ccc21 [GSK2603346] | 0 | 0 | 0 | 0 | 27 | 0 |

| Compound | %Inh [1] [%] | %Inh [2] [%] | %Inh [3] [%] | %Inh [4] [%] | %Inh [5] [%] | %Inh [6] [%] |
| --- | --- | --- | --- | --- | --- | --- |
| Cc1ccc(NC(=O)c2ccnc(N3CCCCC3)c2)cc1-c1ccc(C(=O)NCC2CC2)cc1 [GW775610] | 21 | 0 | 99.9 | 100 | 2 | 62 |
| CN(C)c1ncnc2nc[nH]c12 [SKF-31736] | 0 | 7 | 7 | 0 | 0 | 2 |
| CCNc1nccc(-c2c(-c3ccc(F)cc3)ncn2C2CCN(C)CC2)n1 | 7 | 0 | 99.8 | 63 | 0 | 36 |
| COc1ccc(C)c(Nc2ccnc(Nc3ccc(-c4cnc[nH]4)cc3)n2)c1.Cl [GW784041] | 92.4 | 0 | 0 | 14 | 11 | 42 |
| Nc1ncnc2scc(-c3ccc(NC(=O)Cc4cc(F)ccc4F)cc3)c12.O=C(O)C(F)(F)F [SB-731254-M] | 4 | 0 | 0 | 7 | 0 | 41 |
| CN(C)CCNS(=O)(=O)c1ccc(-c2ccnc3[nH]ccc23)cc1 [GSK977620] | 83 | 0 | 0 | 1 | 39 | 0 |
| CSc1ccc(NC2=C(c3ccc(Cl)cc3)C(=O)NC2=O)cc1 [SB-317658] | 28 | 0 | 0 | 12 | 11 | 0 |
| CN(c1ccc(F)c(NC(=O)c2cccc(OC(C)(C)C#N)c2Cl)c1)c1ccc2nc(NC(=O)C3CC3)sc2n1 | 64 | 0 | 70 | 6 | 0 | 37 |
| CCOc1nccc(-c2c(-c3ccc(F)cc3)ncn2C2CCNCC2)n1 [SB-249175] | 15 | 32 | 99.3 | 100 | 4 | 43 |
| COC(=O)Nc1nc2ccc(Oc3ccc(CC(=O)Nc4cc(C(F)(F)F)ccc4F)cc3)cc2[nH]1 [GW680903] | 91.6 | 38 | 6 | 0 | 47 | 0 |
| Cc1ccc(NC(=O)c2cccc(N3CCCCC3)c2)cc1-c1ccc(C(=O)NCC2CC2)cc1 [GSK1917008] | 33 | 0 | 99.9 | 99.4 | 46 | 50 |
| Cc1ccc(O)cc1Nc1ccnc2ccc(C(C)(C)C)cc12 [GW856805] | 0 | 15 | 1 | 16 | 0 | 41 |
| Cc1cc(-c2c(-c3ccc(F)cc3)ncn2CCCN2CCOCC2)nc(N)n1 [SB-222517] | 13 | 15 | 22 | 17 | 0 | 27 |
| Cl.Cl.NCC(NC(=O)c1cc(-c2cccnc2)c(-c2ccnc3[nH]ccc23)s1)c1ccccc1 (stereo not drawn) [GSK1323434] | 7 | 0 | 31 | 0 | 21 | 32 |
| O=C(Nc1n[nH]c2nc(-c3ccccc3)ccc12)C1CC1 [SB-708999] | 15 | 19 | 10 | 29 | 25 | 2 |
| CN(c1ccc(NC(=O)N2CCN(CCCN3CCOCC3)CC2)cc1)c1ccnc(Nc2ccc(CS(C)(=O)=O)cc2)n1.Cl [GW830899] | 5 | 0 | 9 | 0 | 0 | 41 |
| CC(C)c1nc(-c2cccc(NS(=O)(=O)c3c(F)cccc3F)c2)c(-c2ccnc(Nc3ccc(N4CCOCC4)nc3)n2)s1.Cl [GSK1723980] | 98.6 | 0 | 27 | 10 | 0 | 0 |
| CC(C)c1nc(-c2ccc(F)c(NS(=O)(=O)c3c(F)cccc3F)c2)c(-c2ccnc(Nc3ccc(N4CCOCC4)nc3)n2)s1 [GSK1804250] | 98.3 | 0 | 96 | 38 | 57 | 1 |
